Laboratory results taken from PubChem BioAssay (NCI).
Compounds without any hit were thinned out: in the full panel of roughly 79,000, 15% have a hit. Rule as the data show it: active = growth inhibition above about 70%; inactive = the rest.

Tests used:
[1] = NCI Yeast Anticancer Drug Screen. Data for the rad50 strain (AID 155);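 also: 0% = growth of vehicle-only cultures of the same strain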; settings: S. cerevisiae rad50 strain growth inhibition; at 50.0 µM; stronger effect = higher value
Method in brief: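 Growth of the mutant yeast was measured after compound exposure and referenced to vehicle-treated cultures.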

[2] = NCI Yeast Anticancer Drug Screen. Data for the mec2-1 strain (AID 157); settings: S. cerevisiae mec2-1 strain, at 50.0 µM, stronger effect = higher value
Method in brief: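 Cells of the genetically defined mec2-1 yeast strain are incubated with test compound. Inhibition of growth is calculated against vehicle-treated controls.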

[3] = NCI Yeast Anticancer Drug Screen. Data for the sgs1 mgt1 strain (AID 161);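 also: 0% = growth of cultures given vehicle only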; settings: S. cerevisiae sgs1 mgt1 strain, at 50.0 µM, stronger effect = higher value
Method in brief: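 Genetically altered yeast, compound exposure, growth inhibition relative to vehicle.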

[4] = NCI Yeast Anticancer Drug Screen. Data for the cln2 rad14 strain (AID 165);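 also: 0% = growth equal to vehicle treated cultures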; settings: S. cerevisiae cln2 rad14 strain, at 50.0 µM, stronger effect = higher value
Method in brief: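 The screen exposed genetically defined yeast (cln2 rad14) to test compounds and scored growth inhibition relative to vehicle-treated controls.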

[5] = NCI Yeast Anticancer Drug Screen. Data for the bub3 strain (AID 167); settings: S. cerevisiae bub3 mutant strain, at 50.0 µM, stronger effect = higher value
Method in brief: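 Whole-cell yeast assay. The mutant strain was incubated with compounds, and growth inhibition was determined by comparison with vehicle-treated cells.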

[6] = NCI Yeast Anticancer Drug Screen. Data for the mlh1 rad18 strain (AID 175); settings: S. cerevisiae mlh1 rad18 strain growth inhibition; at 50.0 µM; stronger effect = higher value
Method in brief: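 Compound-treated yeast growth, normalised to vehicle controls. Strain bears defined DNA repair mutations.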

Measured: growth inhibition

O=C1OCC/C1=C\c1cccc([N+](=O)[O-])c1
inactive: [1] 10.4% | [2] 14.4% | [3] 11.2% | [4] -42.7% | [5] 22.5% | [6] 26.9%

NC(N)=NNC(=O)C(=O)O
inactive: [1] -4.5% | [2] -7.9% | [3] 3.85% | [4] -19.5% | [5] -7.6% | [6] 7.9%

CCOC(=O)C(Cl)(Cl)C(Cl)(OCC)C(=O)OCC (stereo unspecified)
inactive: [1] 16.1% | [2] 26.1% | [3] 26.8% | [4] -24.4% | [5] 34.5% | [6] 22.2%

CC(=O)OCc1cocc1COC(C)=O
inactive: [1] -17.2% | [2] -36% | [3] 20.4% | [4] -3.2% | [5] -4.1% | [6] 8.3%

COc1cc2c(cc1OC)C(c1ccc([N+](=O)[O-])c(C)c1)=NCC2
inactive: [1] 28.1% | [2] -15.7% | [3] 39.5% | [4] 15.3% | [5] 19.4% | [6] 0.25%

CC(=O)OC1CC(O)C23COC(O)C1(C)C2CC(O)C1(C)C3C(=O)C(O)C2(C)C(c3ccoc3)CC3OC321 (stereo unspecified)
inactive: [1] -9.9% | [2] 2.75% | [3] -11.3% | [4] 0.2% | [5] -2.2% | [6] -37.7%

CC(=O)OC12c3ccccc3C(c3ccccc31)C1C(=O)N(c3ccccc3O)C(=O)C12 (stereo unspecified)
inactive: [1] -15.8% | [2] -17.4% | [3] -4.15% | [4] 6.2% | [5] -5.4% | [6] 7.7%

N#CC(c1ccccc1)C1CCN(Cc2ccccc2)CC1 (stereo unspecified)
inactive: [1] 45.8% | [2] 20.8% | [3] 48.1% | [4] 47.8% | [5] 45.8% | [6] 33.1%

NS(=O)(=O)c1ccc(N=Cc2ccccc2)cc1
inactive: [1] 0.4% | [2] -1.35% | [3] 12.6% | [4] 5.45% | [5] 15.2% | [6] 10.1%

O=C(NC1CCCCC1NC(c1ccccc1)(c1ccccc1)c1ccccc1)C(=O)NC1CCCCC1NC(c1ccccc1)(c1ccccc1)c1ccccc1 (stereo unspecified)
inactive: [1] -33.9% | [2] -22.4% | [3] -13.7% | [4] 12.1% | [5] -10.1% | [6] -2.35%

O=C(O)CCC(=O)Nc1ccc(C(=O)O)c(O)c1
inactive: [1] 8.4% | [2] -27.8% | [3] -11.1% | [4] -4.45% | [5] 20.9% | [6] -17.9%

CN1CCCCCC1
inactive: [1] -8.05% | [2] -8.45% | [3] 5.95% | [4] -4.95% | [5] -10.9% | [6] -0.85%

N#CC1=C(Nc2ccccc2)SC(c2cccs2)NC1=O (stereo unspecified)
inactive: [1] 12.4% | [2] 4.7% | [3] 20.6% | [4] 16.5% | [5] 11.9% | [6] 23.2%

C/C(N=NS(=O)(=O)c1ccccc1)=C1\C=CC=CN1O
inactive: [1] -7.9% | [2] -1.5% | [3] -4.55% | [4] 2.5% | [5] 12.9% | [6] -9%

CN(C)c1ccc(/C=C/c2ccnc3ccc(Cl)cc23)cc1
inactive: [1] 23% | [2] 22.5% | [3] 32.1% | [4] 5.85% | [5] 21.6% | [6] 34%

COc1cc2c(cc1C)C1=C(C)C(=O)OC1[C@@H](O)[C@@H]2C (stereo partly specified)
inactive: [1] 16.9% | [2] 11.6% | [3] 18.4% | [4] 3.45% | [5] 18.9% | [6] 18.8%

COc1ccc(CCCC2C(=O)CC(C)OC2=O)cc1OC (stereo unspecified)
inactive: [1] -26.9% | [2] 3.25% | [3] 2.1% | [4] -25.8% | [5] 3.05% | [6] -0.4%

CCOC(=O)NC(OCCN(C)C)(C(F)(F)F)C(F)(F)F
inactive: [1] -32.4% | [2] 25.9% | [3] -53.5% | [4] 3.3% | [5] -4.15% | [6] 31.1%

NC(=O)c1nnsc1N/N=C/c1ccc([N+](=O)[O-])cc1
inactive: [1] 8.85% | [2] 25.9% | [3] -25.1% | [4] -2.05% | [5] -20.1% | [6] -5.1%

S=C(Nc1c2c(nc3ccccc13)CCCC2)Nc1c2c(nc3ccccc13)CCCC2
inactive: [1] -14.9% | [2] 9.55% | [3] -0.3% | [4] 9.8% | [5] -17.9% | [6] 12%

COc1ccc(C(C)(C)c2ccccc2)cc1
inactive: [1] -20.1% | [2] -45.1% | [3] -13.4% | [4] -19.9% | [5] -24.6% | [6] -18.6%
